# High-throughput results as filed in PubChem.
# In the library only some 19% were active in any assay of this set; here they are far more common.
# DT40 TDP1 no CPT – qHTS for Inhibitors of human tyrosyl-DNA phosphodiesterase 1 (TDP1): qHTS in cells in absence of CPT | DT40 Tdp1-/- hTDP1 cells, no CPT, ATP luminescence, 48 h | Potency, µM (doses to about 46.2 µM), for inactives: at the top dose activity change, negative = growth inhibition, hits mostly inhibitors | hit rate 15% among 420,000; further: nearly all actives have a fitted effect of over 55% in size
#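 Stably hTDP1-transfected Tdp1-null chicken DT40 cells were treated with library compounds minus camptothecin and grown for at least 48 hr at 37 °C, after which cellular ATP was quantified by luminescence.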
# TDP1 inh – TDP1 (human) enzyme inhibition | Potency, µM (highest dose often 130 µM), inactives show at the top dose activity change, negative = inhibition, usual class: inhibitors | hit rate 0.28% among 350,000 | AID 485290 | recombinant TDP1, AlphaScreen DNA substrate cleavage | Q9NUW8; further: nearly all actives have a fitted effect of over 40% in size
# Target sequence (Q9NUW8 whole entry, looked up): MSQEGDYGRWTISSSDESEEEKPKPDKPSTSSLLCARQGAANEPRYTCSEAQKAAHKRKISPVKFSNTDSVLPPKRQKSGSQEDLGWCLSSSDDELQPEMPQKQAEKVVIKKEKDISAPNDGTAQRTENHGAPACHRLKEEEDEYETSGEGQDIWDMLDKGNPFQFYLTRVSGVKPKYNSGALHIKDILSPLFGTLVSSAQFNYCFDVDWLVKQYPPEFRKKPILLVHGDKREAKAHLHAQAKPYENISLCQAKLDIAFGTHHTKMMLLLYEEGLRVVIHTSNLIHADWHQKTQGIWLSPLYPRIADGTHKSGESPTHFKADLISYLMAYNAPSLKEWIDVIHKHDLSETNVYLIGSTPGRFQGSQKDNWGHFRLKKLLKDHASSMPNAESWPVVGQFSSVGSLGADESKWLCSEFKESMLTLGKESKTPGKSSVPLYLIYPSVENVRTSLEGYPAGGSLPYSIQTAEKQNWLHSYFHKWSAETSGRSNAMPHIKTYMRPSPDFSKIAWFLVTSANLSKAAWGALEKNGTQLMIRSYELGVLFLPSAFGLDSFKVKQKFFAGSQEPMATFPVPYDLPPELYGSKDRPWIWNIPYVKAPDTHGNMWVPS
#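 Recombinant E. coli-expressed Tdp1 (1 nM) preincubated with compound 15 min at RT, then 5'-biotin/3'-phosphotyrosine-FITC DNA substrate (15 nM) added for 5 min. AlphaScreen beads (10 ug/ml) added, 10 min RT; tyrosine-FITC cleavage read as signal loss.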
# DT40 TDP1 CPT – DT40-hTDP1 cell growth loss with CPT; hit rate 12% among 420,000; AID 686979; Potency, µM (top dose mostly 46.2 µM), for inactives: top-dose activity change, negative = growth inhibition, usual class: inhibitors; chicken DT40 Tdp1-/-;hTDP1 cells + 20 nM CPT, ATP luminescence, 48 h; further: nearly all actives have a fitted effect of over 55% in size
#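 Cell growth measured by CellTiter-Glo luminescence after a minimum 48 h, 37 C compound exposure with 20 nM CPT in Tdp1-knockout DT40 cells stably expressing hTDP1, seeded 400/well; qHTS titration format.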
# Gal4-VP16 FLuc – counter-screen for ROR gamma inhibitors: Gal4-VP16 reporter | Drosophila S2 Gal4-VP16 UAS-luciferase, luminescence, 20 h | Potency, µM (highest dose often 53.6 µM), without a hit: top-dose activity, negative = inhibition, most hits filed as inhibitors | hit rate 3.5% among 310,000 | AID 2546;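 further: Gal4-VP16 expression switched on by copper sulfate through the metallothionein promoter; nearly all actives have a fitted effect of over 50% in size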
# RORgamma inh – blocks mouse ROR gamma transcriptional activity; Potency, µM (series often up to 53.6 µM), for the others: at the top dose activity change, negative = inhibition, usual class: inhibitors; AID 2551; hit rate 5.4% among 310,000; Drosophila S2 Gal4-RORgamma UAS-luciferase reporter, 20 h; P51450; further: nearly all actives have a fitted effect of over 60% in size
#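 Stably transfected Drosophila Schneider cells are the test system, with ROR gamma fused to Gal4 and luciferase under UAS control; luminescence is read after 20 hr of 700 uM copper sulfate induction at ambient temperature.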
# Active calls of the source: *; ? = inconclusive; . = no result shown; [ ] = dose if it differs, or a comment. The call rests on the fitted dose curve; in most records, active means well fitted curve in the direction sought with a large enough effect; inconclusive means small, poorly fitted or top-dose-only effect, or another doubt; inactive means no such curve, though single readings can be large; an effect the other way counts as inactive or inconclusive. On the % scale 0 is the no-effect control and ±100 the full control effect; potency means the concentration at half of the fitted maximal effect.
SMILES,DT40 TDP1 no CPT,TDP1 inh,DT40 TDP1 CPT,Gal4-VP16 FLuc,RORgamma inh
Cc1ccc(Nc2cc(C(=O)NCc3cccs3)c3ccccc3n2)c(C)c1,-25%,0%,?,.,.
CCc1ccc2[nH]c3nc(SCC(=O)NNC(=O)c4ccc(C(C)(C)C)cc4)nnc3c2c1,16µM*,0%,21µM*,0%[0.365 µM],13µM*
COc1ccc(OC)c(/C=N/NC(=O)c2csc3ccccc23)c1,?,0%,-22%,0%,13µM*
O=P(COCCOCCOCP(=O)(c1ccccc1)c1ccccc1)(c1ccccc1)c1ccccc1,4%,2%,30%,3%,9%
CCOc1ccc(-c2[nH]ncc2-c2ccccc2)c(O)c1,?,2%,-31%,?,13µM*
S=c1[nH]c2cc(-c3ccccc3)ccc2o1,-13%,6%,2%,13µM*,10µM*
Cc1cccc(NC(=O)CSc2nc3ccccc3nc2N2CCC(C)CC2)c1,21µM*,-1%,21µM*,.,.
CCOC(=O)C(=O)Nc1nnc(COc2ccccc2)s1,14%,-1%,-1%,19%,-24%
CC(C)C[C@H]1CNC(=O)C(=O)N1CC1CCN(CCC(C)c2ccccc2)CC1 (stereo partly specified),-1%,.,-3%,.,.
Cc1cc(C)n(S(=O)(=O)c2cc(C(=O)O)c(Cl)cc2Cl)n1,?,4%,-1%,0%,1%
O=C(c1ccc2c(c1)OCCO2)N1CCCCC1,-6%,6%,4%,.,-6%[0.365 µM]
COc1ccc(-c2csc(N(CCc3ccc(OC)c(OC)c3)C(=O)COc3ccccc3)n2)cc1,16µM*,0%,?,-1%[0.365 µM],-26%
CCOC(=O)C1CCN(Cc2cccc(Oc3ccccc3)c2)CC1,-31%,.,-18%,0%,13%
O=C(NCCN1CCOCC1)c1ccc2c(c1)N(Cc1ccccc1)CCS2,?,4%,?,5%,-4%
COc1ccccc1-c1noc(CCC(=O)Nc2ccccc2Cl)n1,-3%,0%,-10%,-3%[0.365 µM],10%
CCOC(=O)c1cccc(NS(=O)(=O)c2cc(Br)cc3c2N(C(=O)C2CC2)CC3)c1,23µM*,6%,?,.,.
COc1ccc(-n2nc(C#N)c(Cl)cc2=O)cc1,4.6µM*,3%,3.3µM*,13µM*,10µM*
C#CCN(C[C@@H]1[C@@H](OC(=O)NCc2ccco2)[C@@H](OC(=O)NCc2ccco2)Cn2c(=O)n(CCCCCC)c(=O)n21)S(=O)(=O)c1ccc(C)cc1,9.2µM*,.,15µM*,.,.
COc1ccc(CN2CCC(C(=O)Nc3ccc(Oc4cccnc4)cc3)CC2)cc1,-11%,5%,?,-13%,3%
Cc1cc(C(=O)N/N=C/c2cccc([N+](=O)[O-])c2)c(C)n1-c1ccccc1,23µM*,3%,?,-8%,42%
C=C[C@@H]1c2ccccc2N(S(=O)(=O)c2ccc(C)cc2)[C@H](c2ccc(C(F)(F)F)cc2)C1(C#N)C#N,12µM*,1%,23µM*,.,.
O=C(NCc1ccccc1Cl)C1CCC(=O)N(C2CCCC2)C1 (stereo unspecified),5%,1%,-24%,1%,-4%
O=C(Nc1ccc(Cl)cc1)Nc1ccc(Br)cn1,18µM*,.,18µM*,-12%,12%
COc1ccc(-c2cnn3c(N)c(S(=O)(=O)C(C)(C)C)cnc23)cc1,?,6%,-15%,?,11µM*
C[C@H](CO)N1C[C@H](C)[C@H](CN(C)S(=O)(=O)c2cccs2)Oc2ncc(-c3cc4ccccc4o3)cc2C1=O,15µM*,.,23µM*,.,.
SMILES,DT40 TDP1 no CPT,TDP1 inh,DT40 TDP1 CPT,Gal4-VP16 FLuc,RORgamma inh
CCn1c(=O)c2cc(C(=O)N(CCN(C)C)Cc3ccccc3)sc2c2ccccc21,21µM*,-1%,-26%,.,.
O=C(Nc1nnc(-c2ccccc2)o1)c1cccc(N2C(=O)CCC2=O)c1,?,2%,?,4.5µM*,2.5µM*
Cc1nn(-c2ccccc2)c(N2CCCC2)c1/C=N/O,?,4%,?,5%,19%
CC(C)NC(=O)c1cc(C2CCCCN2C(=O)c2ccccc2)on1 (stereo unspecified),-21%,.,-9%,.,.
Cc1ccc(Oc2ccc(NS(=O)(=O)c3cccc(C(=O)O)c3)cc2)cc1,7.3µM*,0%,-3%,.,.
CCC(CC)COC(=O)C1=C(C)NC(=O)NC1c1cc(OC)ccc1OC (stereo unspecified),?,.,-27%,-5%,36%
CC(Sc1nc2ccccc2[nH]1)C(=O)NC1CCCCC1C (stereo unspecified),-17%,5%,-18%,-8%,-7%
Cc1nc(CN2CCOCC2)cc(=O)[nH]1,7%,6%,2%,-6%,3%
C#CC[N+]1(CC#Cc2ccc(C)cc2)CCCCC1,3.3µM*,3%,2.3µM*,4%,-2%
COc1ccc(C(NC(=O)C2CCN(CCOc3ccc(Cl)cc3Cl)CC2)c2ccccn2)cc1 (stereo unspecified),23µM*,.,?,.,.
COc1ccccc1N1CCN(c2ccc([N+](=O)[O-])cc2Cl)CC1,12µM*,-1%,15µM*,-8%,30%[10 µM]
COc1ccccc1/C=C1\SC(=S)N(CCC(=O)Nc2ccc(C(=O)O)c(O)c2)C1=O,-10%,.,20%,-3%,-4%
CCCN(CCC)C(=O)CSc1c2c(nc3ccc(Cl)cc13)CCCC2,?,0%,18µM*,.,.
C=CCN(C(=O)c1csnn1)C(C(=O)NC1CCCCC1)c1ccccc1F (stereo unspecified),12%,1%,-13%,-6%,-15%
Cc1cc(=O)[nH]c(N/N=C/c2ccccc2C(F)(F)F)n1,?,4%,-1%,19%,-10%
c1cncc(-c2nc(NCc3ccc4c(c3)OCO4)c3ccccc3n2)c1,21µM*,5%,?,-3%,-2%
O=C(Nc1ccc(F)cc1)Nc1csc2ccccc12,23µM*,.,23µM*,-16%,-27%
Cc1cccc(NC(=O)c2cnc3sccn3c2=O)c1C,.,2%,.,-10%,45%
Cc1ccc(NS(=O)(=O)c2ccc(-c3csc(C)n3)s2)c(C)c1,16µM*,0%,?,0%,30%
